From PubChem
A selection: hits, their analogues and other compounds. The true share with any hit is near 8%.
MCF10A rerep – A quantitative high throughput screen for small molecules that induce DNA re-replication in MCF 10a normal breast cells; MCF 10A DNA re-replication, Hoechst nuclear intensity, 48 h; 2.9% of 350,000 active; Potency, µM (top dose mostly 46.1 µM), hits mostly activators; AID 624296, 2012; further: nearly all actives have a fitted effect of over 50% in size
KB-V1 MDR tox – qHTS assay for MDR1-selective chemotherapeutics: Primary screen using the drug-selected MDR subline cells KB-V1 | KB-V1 MDR cells viability, CellTiter-Glo, 72 h | Potency, µM (doses to about 46.1 µM), usual class: cytotoxic | 3.4% of 400,000 active | AID 1347076, 2019; further: nearly all actives have a fitted effect of over 60% in size
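Following 72 h at 37 degrees C with compound, KB-V1 cell viability was read by CellTiter-Glo luminescence, medium being phenol-red-free DMEM plus 10% FBS; concentration-response parameters came from normalized, curve-fitted qHTS data.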
HT1080 IDH1KD tx – qHTS for induction of synthetic lethality in tumor cells producing 2HG: qHTS for the HT-1080-IDH1KD cell line; HT-1080 IDH1 knockdown viability, ATP luminescence, 48 h; Potency, µM (doses to about 46.1 µM), actives largely listed as cytotoxic; 2% of 360,000 active; AID 686971, 2013
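CellTiter-Glo luminescence after 48 h compound exposure at 37 degrees C of IDH1-knockdown HT-1080 cells in 5% FBS RPMI. %Activity scaled between DMSO wells and cell-free media wells, with curves fitted and assigned curve classes.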
HT1080-NT tox – qHTS for induction of synthetic lethality in tumor cells producing 2HG: qHTS for the HT-1080-NT fibrosarcoma cell line | HT-1080-NT fibrosarcoma viability, CellTiter-Glo ATP luminescence, 48 h | Potency, µM (top dose mostly 46.1 µM), hits mostly cytotoxic | 1.6% of 360,000 active | AID 686970, 2013;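 further: NT is the 2HG producing partner of a matched IDH1 knockdown line; nearly all actives have a fitted effect of over 55% in size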
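Luminescent CellTiter-Glo readout after 48 hours of compound exposure at 37 degrees C defined viability of HT-1080-NT cells. Activity was normalized to DMSO wells and cell-free media wells; concentration-response curves were fitted and assigned curve classes.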
SW480 rerep – A quantitative high throughput screen for small molecules that induce DNA re-replication in SW480 colon adenocarcinoma cells. SW480 DNA re-replication, Hoechst DNA content imaging, 48 h. 1.8% of 340,000 active. Potency, µM (highest dose often 46.1 µM), most hits filed as activators. AID 624297, 2012; further: nearly all actives have a fitted effect of over 55% in size
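Cells (250 per well) received 23 nL compound or DMSO by pin tool and were kept 48 hr at 37 C, 5% CO2. Nuclei were then stained with Hoechst for 40 min and scanned for DNA content.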
KB-3-1 cytotox – qHTS assay for MDR1-selective chemotherapeutics: Primary screen using the parental adenocarcinoma cell KB-3-1 | Potency, µM (doses to about 46.1 µM), usual class: cytotoxic | AID 1347075, 2019 | 1.4% of 400,000 active | KB-3-1 viability, CellTiter-Glo ATP luminescence, 72 h; further: nearly all actives have a fitted effect of over 60% in size
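KB-3-1 parental drug-naive adenocarcinoma cells in DMEM/10% FBS, incubated 72 h at 37 C with pin-transferred compounds across a concentration series. Viability by CellTiter-Glo luminescence; concentration-response curves fitted after normalization.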
Numbers stand for hits; ! = not active in a repeat. The call rests on the fitted dose curve; in most records, active means well fitted curve in the direction sought with a large enough effect; inconclusive means small, poorly fitted or top-dose-only effect, or another doubt; inactive means no such curve, though single readings can be large; an effect the other way counts as inactive or inconclusive.

What do the screens show for `CC1(C)Cc2cccc(OCC(=O)NCc3ccc(F)cc3)c2O1`?
MCF10A rerep: inactive; KB-V1 MDR tox: 15µM; HT1080 IDH1KD tx: inactive; HT1080-NT tox: inactive; SW480 rerep: inactive; KB-3-1 cytotox: inactive

What do the screens show for `CCOc1ccc(S(=O)(=O)N2CCN(c3ccc(C)cc3C)CC2)cc1`?
MCF10A rerep: inactive; KB-V1 MDR tox: inactive; HT1080 IDH1KD tx: inactive; HT1080-NT tox: inactive; SW480 rerep: inactive; KB-3-1 cytotox: inactive

Results for Nc1nc(Cl)cc(N2CCC(c3cc(-c4ccc(Cl)cc4)n[nH]3)CC2)n1 ?
MCF10A rerep: 26µM; KB-V1 MDR tox: 15µM; HT1080 IDH1KD tx: 11µM; HT1080-NT tox: 22µM; SW480 rerep: 16µM; KB-3-1 cytotox: inconclusive

Results for CSc1ccccc1NC(=O)COc1ccc(Cl)cc1C ?
MCF10A rerep: inconclusive; KB-V1 MDR tox: 13µM; HT1080 IDH1KD tx: inactive; HT1080-NT tox: inactive; SW480 rerep: inactive; KB-3-1 cytotox: inconclusive

Results for COc1ccc2c(c1)O[C@H](c1ccc3c(c1)OCO3)[C@@H](OC(=O)Nc1cc(OC)c(OC)c(OC)c1)C2=O ?
MCF10A rerep: inconclusive; SW480 rerep: 12µM

Results for O=C(CSc1nnc(CNC(=O)c2c(F)cccc2Cl)o1)Nc1cccc(F)c1 ?
KB-V1 MDR tox: inconclusive; KB-3-1 cytotox: inactive

What do the screens show for `Cc1cccc(CCNC(=O)Cn2ncc3c(=O)oc4ccccc4c32)c1`?
KB-V1 MDR tox: inactive; KB-3-1 cytotox: inactive

Results for O=C1CCCc2nc(N3CCN(Cc4ccccc4)CC3)ncc21 ?
MCF10A rerep: inactive; KB-V1 MDR tox: 20.6µM; HT1080 IDH1KD tx: inactive; HT1080-NT tox: inactive; SW480 rerep: inactive; KB-3-1 cytotox: inactive

What do the screens show for `COc1ccccc1C(=O)Nc1ccc2c(c1)nc(CCNC(=O)c1ccccc1)n2C`?
MCF10A rerep: 6.51µM; KB-V1 MDR tox: inconclusive; HT1080 IDH1KD tx: 4.11µM; HT1080-NT tox: 4.11µM; SW480 rerep: 13µM; KB-3-1 cytotox: inconclusive

What do the screens show for `COc1cc(C=O)c(Br)cc1OCc1ccc(C)cc1`?
MCF10A rerep: 9.2µM; KB-V1 MDR tox: inactive; HT1080 IDH1KD tx: inactive; HT1080-NT tox: inactive; SW480 rerep: inconclusive; KB-3-1 cytotox: inactive

How did COC(=O)c1sc(N2C(=O)c3oc4ccc(C)cc4c(=O)c3C2c2ccc(OC)cc2)nc1C (stereo not drawn) do in these assays?
KB-V1 MDR tox: inactive; KB-3-1 cytotox: inactive

What do the screens show for `Cc1ccc(-c2cn3cccnc3n2)cc1NC(=O)Nc1ccc(F)cc1`?
KB-V1 MDR tox: inactive; KB-3-1 cytotox: inactive

How did CCN(CC)CCn1c2c(c(SCC(=O)Nc3cccc4ccccc34)nc1=O)CCC2 do in these assays?
MCF10A rerep: inactive; KB-V1 MDR tox: inactive; HT1080 IDH1KD tx: inactive; HT1080-NT tox: inactive; SW480 rerep: inactive; KB-3-1 cytotox: inactive

How did COc1ccc(C2=NN(c3nc(-c4ccc(CNC(C)=O)cc4)cs3)C(c3ccco3)C2)cc1 (stereo not drawn) do in these assays?
MCF10A rerep: 2.59µM; KB-V1 MDR tox: inactive; HT1080 IDH1KD tx: inactive; HT1080-NT tox: inactive; SW480 rerep: inconclusive; KB-3-1 cytotox: inactive

What do the screens show for `Cc1ccc2c(=O)cc(C(=O)Nc3c(C)n(C)n(-c4ccccc4)c3=O)oc2c1`?
KB-V1 MDR tox: inactive; KB-3-1 cytotox: inactive

How did N#Cc1c(-c2ccc(Cl)cc2)c(-c2ccc(Cl)cc2)nn(CCOC(=O)CCC(=O)O)c1=O do in these assays?
MCF10A rerep: 1.84µM; KB-V1 MDR tox: 7.31µM; HT1080 IDH1KD tx: 7.31µM; HT1080-NT tox: 5.17µM; SW480 rerep: inconclusive; KB-3-1 cytotox: 2.31µM

How did COc1cc(/C=C/C(=O)CC(=O)/C=C/c2ccc(O)c(OC)c2)ccc1O do in these assays?
MCF10A rerep: 25.9µM!; KB-V1 MDR tox: inactive; HT1080 IDH1KD tx: 2.59µM; HT1080-NT tox: inconclusive; SW480 rerep: 11.6µM!; KB-3-1 cytotox: inconclusive

What do the screens show for `Cc1oc(-c2ccccc2F)nc1CN1CCC(C(=O)NCCc2ccccc2)CC1`?
KB-V1 MDR tox: inactive; KB-3-1 cytotox: inactive

What do the screens show for `CCOc1ccc(CCNC(=O)c2ccc(C)c(-n3cnc4cccnc43)c2)cc1`?
KB-V1 MDR tox: inactive; KB-3-1 cytotox: inactive

What do the screens show for `O=C(Nc1ccc(F)cc1)Nc1nnc(COc2ccccc2F)s1`?
MCF10A rerep: inconclusive; KB-V1 MDR tox: inconclusive; HT1080 IDH1KD tx: 15µM; HT1080-NT tox: inconclusive; SW480 rerep: inactive; KB-3-1 cytotox: inactive

What do the screens show for `CC(=Nc1ccccc1)C1=C(O)C(Cc2ccc(F)cc2)NC1=O` (stereo not drawn)?
KB-V1 MDR tox: inconclusive; HT1080 IDH1KD tx: 2.59µM; HT1080-NT tox: 2.59µM; KB-3-1 cytotox: 1.84µM

Results for Cc1noc(C)c1COC(=O)c1cc(C)n(-c2ccccc2)c1C ?
MCF10A rerep: inactive; KB-V1 MDR tox: 7.3µM; HT1080 IDH1KD tx: inactive; HT1080-NT tox: inactive; SW480 rerep: inactive; KB-3-1 cytotox: inconclusive

How did Clc1cc2cccnc2c2ncccc12 do in these assays?
MCF10A rerep: inactive; KB-V1 MDR tox: inactive; HT1080 IDH1KD tx: inactive; HT1080-NT tox: inactive; SW480 rerep: inactive; KB-3-1 cytotox: inconclusive

What do the screens show for `COc1ccc(N2CCN(C(=O)CS(=O)(=O)c3cccc4nsnc34)CC2)cc1`?
KB-V1 MDR tox: inconclusive; KB-3-1 cytotox: inactive

How did NC(=O)N/N=C\c1cc(Br)ccc1O do in these assays?
MCF10A rerep: inactive; KB-V1 MDR tox: inconclusive; HT1080 IDH1KD tx: inactive; HT1080-NT tox: inactive; SW480 rerep: inactive; KB-3-1 cytotox: inactive

How did N#Cc1c(Cl)cccc1N1CCCC1 do in these assays?
MCF10A rerep: inactive; KB-V1 MDR tox: inactive; HT1080 IDH1KD tx: inactive; HT1080-NT tox: inactive; SW480 rerep: inactive; KB-3-1 cytotox: inactive

Results for Cc1nn(C)c2c1c(C(F)(F)F)cc(=O)n2CC(=O)NCc1ccccc1Cl ?
KB-V1 MDR tox: inactive; KB-3-1 cytotox: inactive

Results for Cc1ccc(-n2[nH]c3c4c(ccc3c2=O)C(=O)c2ccccc2C4=O)cc1 ?
MCF10A rerep: inactive; KB-V1 MDR tox: inactive; HT1080 IDH1KD tx: inactive; HT1080-NT tox: inactive; SW480 rerep: inactive; KB-3-1 cytotox: inactive

How did CC1=C(C(=O)Nc2cccnc2)C(c2ccc(F)cc2)n2nc(SCc3ccccc3)nc2N1 (stereo not drawn) do in these assays?
KB-V1 MDR tox: inconclusive; KB-3-1 cytotox: inactive
